Assay results published in PubChem BioAssay AID492953 (The Scripps Research Institute Molecular Screening Center, 2010).
Hit rate of the full screen: of about 340,000 compounds, about 4,200 (1.2%) were called active.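 How the source made its calls: active means inhibition above the mean of all tested compounds plus 3 SD (cut at about 24% in these data); inactive means the rest.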 The list comes from a sample in which actives are over-represented; it also holds similar structures and randomly drawn compounds.

Target: Platelet-activating factor acetylhydrolase IB subunit alpha2 (Homo sapiens) (UniProt P68402)
Assay: PAFAH1B2 enzyme inhibitors, primary screen, biochemical, fluorescence polarization, human (AID 492953);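 further: 0% = enzyme with DMSO and 100% = wells lacking PAFAH1B2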
Conditions: recombinant PAFAH1B2, FP-rhodamine activity probe, at 3.39 µM, stronger effect = higher value

Chain of Platelet-activating factor acetylhydrolase IB subunit alpha2 (Homo sapiens) (P68402 whole entry, looked up): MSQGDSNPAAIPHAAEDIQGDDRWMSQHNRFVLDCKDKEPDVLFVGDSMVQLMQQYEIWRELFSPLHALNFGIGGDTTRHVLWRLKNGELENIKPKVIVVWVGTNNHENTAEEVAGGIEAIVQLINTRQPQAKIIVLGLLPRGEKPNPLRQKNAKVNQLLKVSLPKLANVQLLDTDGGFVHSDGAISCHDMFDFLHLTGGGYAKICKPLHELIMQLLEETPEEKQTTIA

inhibition, active:
Cc1ccsc1C(=O)NNC(=O)COc1ccc(Br)cc1 24.9%, O=C(O)CCSc1nnc(-c2ccccc2)n1-c1ccccc1 24.4%, CC1CCC2CCCCC2N1C(=O)c1cc([N+](=O)[O-])cc([N+](=O)[O-])c1 (stereo unspecified) 24.7%, O=C(CSc1nc(C2CC2)nc2ccccc12)Nc1ccc2c(c1)OCCO2 38%, Cc1ccc(S(=O)(=O)NC(=O)Nc2nc(-c3ccc(F)c(F)c3)cs2)cc1 30.1%, Fc1ccc(/C=N/Nc2nc(-c3cccnc3)nc3ccccc23)cc1 25.3%, O=C(CCS(=O)(=O)c1ccc(Br)cc1)NCCc1ccc(Cl)cc1 25.1%, CCCCC(=O)NNC(=S)NC(=O)C(c1ccccc1)c1ccccc1 27.4%

inhibition, inactive:
Cc1ccc(S(=O)(=O)N2CCC(C(=O)N3CCCCCCC3)CC2)cc1 -2.62%, O=C(NC1CCN(S(=O)(=O)c2ccc(F)cc2)CC1)c1ccccc1 2.57%, CCOC(=O)c1[nH]c(C)c(C(=O)OCC(=O)N2c3ccccc3CC2C)c1C (stereo unspecified) 3.77%, Cc1cc[n+](-c2[nH]c(=O)sc2/C=N/NC(=O)c2ccccc2[O-])cc1C 8.46%, CCOc1ccc(/C(O)=C2/C(=O)C(=O)N(Cc3cccnc3)C2c2ccc(N(C)C)cc2)c(C)c1 (stereo unspecified) -1.88%, Cc1cc(NC(=O)CSc2nc3ccccc3n2CC(C)C)no1 4.62%, COc1cc(C(=O)NCC(=O)NCCSc2ccc(Br)cc2)cc(OC)c1OC 18.7%, Cn1c(=O)c(=O)n(C)c2cc(S(=O)(=O)CCC(=O)N3CCCCC3)ccc21 5.13%, C=CCC[C@H](Cc1ccc(F)cc1)C(=O)OC[C@@H](NC(=O)[C@@H](CC=C)CC(=O)N[C@H](CO)Cc1ccccc1)C(C)(C)C 13.2%, CCc1ccccc1NC(=O)Cc1cn(C)c2ccccc12 4.1%, CCc1ccc(NC(=O)NC(C)c2ccc3c(c2)OCO3)cc1 (stereo unspecified) 4.07%, CC/C(=C(/c1ccccc1)c1ccc(OCC[N+](C)(C)C)cc1)c1ccccc1 8.4%, COc1ccc(CN2CCN(C(=O)c3cc(C4CC4)nn3-c3ccccc3)CC2)cc1F 2.17%, O=C(/C=C/c1ccc(Cl)cc1)N1CCN(c2ccccc2[N+](=O)[O-])CC1 -2.36%, CC(C)C(c1nnnn1CCc1ccccc1)N1CCN(C(=O)c2ccco2)CC1 (stereo unspecified) 3.54%, CN(CCCNC(=O)CN1C(=O)CC(C)(C)S(=O)(=O)c2ccccc21)C1CCCCC1 5.24%, N#Cc1c(-c2ccccc2)nc(SCc2cccc(C(F)(F)F)c2)[nH]c1=O 14.2%, COc1ccc(CC(NC(C)=O)C(=O)NC2CCN(C(=O)Nc3ccc(C#N)cc3)CC2)cc1OC (stereo unspecified) 2.86%, O=C(Oc1ccc2c(c1)CCC2)N1CCOCC1 2.56%, CC(C)(C)c1ccc(C(=O)N2CCN(CCNC(=O)C(=O)Nc3ccc(F)cc3)CC2)cc1 0.31%, COc1ccc(C(=O)NNS(=O)(=O)c2ccc(C)cc2)cc1 6.56%, CCn1c(SCC(=O)Nc2cccc(F)c2)nnc1-c1cc2cc(Br)ccc2o1 -4.23%, O=C(NCCN1CCN(C(=O)c2cccc([N+](=O)[O-])c2)CC1)C(=O)NCc1ccc(Cl)cc1 10.4%, CC(C)NC(=O)Nc1cccc2c1O[C@H](CN(C)S(=O)(=O)c1cccs1)[C@@H](C)CN([C@H](C)CO)C2=O 6.94%, CC1CCCCC1NC(=O)COc1ccc(C#N)cc1 (stereo unspecified) 2.44%, CN(C)C(=O)COC(=O)c1cccc(S(=O)(=O)N2CC3(C)CC2CC(C)(C)C3)c1 (stereo unspecified) 15.9%, COc1ccc(CCNC(=S)N2CCN(S(=O)(=O)c3ccc(Cl)cc3)CC2)cc1 11.4%, CCCCCCSc1nsc(N)n1 3.17%, COc1ccc(CNC(=O)c2cc(=O)c3c(C)cc(C)cc3o2)cc1 -0.18%, Cn1c(=O)oc2cc(S(=O)(=O)NCCC(=O)NCc3ccccc3Cl)ccc21 -3.01%, O=C(NCCc1ccccc1)c1c[nH]c2ccc(F)cc2c1=O 3.36%, O=C(NNC(=O)c1ccc2ccccc2c1)c1ccc(Cl)cc1 3.28%, COc1ccc(C(=O)NNC(=O)c2cc(C)[nH]n2)cc1 5.54%, C/C(=N\NC(=O)Cc1ccccc1[N+](=O)[O-])c1cccnc1 4.87%, CC(NC(=O)COC(=O)c1cc(=O)[nH]c2ccccc12)c1ccccc1 (stereo unspecified) 6.8%, Cc1ccc(CNS(=O)(=O)CCNC(=O)c2ccccc2)cc1 0.61%, Cc1cnc(NC(=O)CSc2nnc(-c3ccccc3)n2Cc2ccccc2)s1 7.97%, CC1(C)Cc2ccccc2/C(=C/C(=O)c2ccccc2)N1 -0.07%
